# Positions count from the first letter of the chain named.
# Assays:
# Assay in all cases: yeast three-hybrid, YBZ-1, SC-Leu-His + 0.5 mM 3-AT, 4 days
# Settings in all cases: tags: N-Gal4 AD-HA kept; label: inside an RPR1-promoter hybrid RNA with tandem MS2 sites; ssRNA
# PUM1 PUF domain R4-DWE = PUM1 PUF domain R4-DWE (Homo sapiens, UniProt Q14671 828-1176, N971D;H972W;Q975E)
# Procedure, shortened: (§1)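 Pumilio-1 PUF domain libraries, randomized (NNK) at the three base-contacting residues of each repeat, were co-expressed with matching RNA elements from a centromeric plasmid in strain YBZ-1 (LexA–MS2 coat fusion, HIS3 reporter). Transformants were plated on SC-Leu (input) and SC-Leu-His + 0.5 mM 3-AT (selection) for four days, and repeat regions were PCR-amplified and Illumina-sequenced. The interaction score is the log2 change in variant frequency from input to selection, with pseudocount 1 where absent.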
# PUM1 PUF domain R5-KGR = PUM1 PUF domain R5-KGR (Homo sapiens, UniProt Q14671 828-1176, C1007K;R1008G;Q1011R)
# Procedure, shortened: as §1
# PUM1 PUF domain R3-RDS = PUM1 PUF domain R3-RDS (Homo sapiens, UniProt Q14671 828-1176, C935R;R936D;Q939S)
# Procedure, shortened: as §1
# PUM1 PUF domain R3-LYA = PUM1 PUF domain R3-LYA (Homo sapiens, UniProt Q14671 828-1176, C935L;R936Y;Q939A)
# Procedure, shortened: as §1
# PUM1 PUF domain R8-QWS = PUM1 PUF domain R8-QWS (Homo sapiens, UniProt Q14671 828-1176, N1122Q;Y1123W;Q1126S)
# Procedure, shortened: as §1
# PUM1 PUF domain R4-WAG = PUM1 PUF domain R4-WAG (Homo sapiens, UniProt Q14671 828-1176, N971W;H972A;Q975G)
# Procedure, shortened: as §1
# PUM1 PUF domain R8-HWL = PUM1 PUF domain R8-HWL (Homo sapiens, UniProt Q14671 828-1176, N1122H;Y1123W;Q1126L)
# Procedure, shortened: as §1
# PUM1 PUF domain R3-CNY = PUM1 PUF domain R3-CNY (Homo sapiens, UniProt Q14671 828-1176, R936N;Q939Y)
# Procedure, shortened: as §1
# PUM1 PUF domain R6-SFQ = biological target: T1, PUM1 PUF domain R6-SFQ (Homo sapiens, UniProt Q14671 828-1176, N1043S;Y1044F)
# T1 sequence: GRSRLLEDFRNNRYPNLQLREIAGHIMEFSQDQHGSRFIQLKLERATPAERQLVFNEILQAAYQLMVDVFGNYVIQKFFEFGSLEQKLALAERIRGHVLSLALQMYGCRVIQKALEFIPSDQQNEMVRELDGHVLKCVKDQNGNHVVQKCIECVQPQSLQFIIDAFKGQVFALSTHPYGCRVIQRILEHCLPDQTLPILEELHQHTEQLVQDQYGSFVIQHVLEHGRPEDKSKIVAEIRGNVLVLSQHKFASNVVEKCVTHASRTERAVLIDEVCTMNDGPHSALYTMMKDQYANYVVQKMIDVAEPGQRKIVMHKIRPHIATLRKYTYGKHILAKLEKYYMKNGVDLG
# Procedure, shortened: as §1
# PUM1 PUF domain R6-HFG = biological target: T2, PUM1 PUF domain R6-HFG (Homo sapiens, UniProt Q14671 828-1176, N1043H;Y1044F;Q1047G)
# T2 sequence: T1 sequence with S216H, Q220G
# Procedure, shortened: as §1
# PUM1 PUF domain R5-PRA = PUM1 PUF domain R5-PRA (Homo sapiens, UniProt Q14671 828-1176, C1007P;Q1011A)
# Procedure, shortened: as §1
# PUM1 PUF domain R8-VHR = PUM1 PUF domain R8-VHR (Homo sapiens, UniProt Q14671 828-1176, N1122V;Y1123H;Q1126R)
# Procedure, shortened: as §1
# PUM1 PUF domain R3-LRC = PUM1 PUF domain R3-LRC (Homo sapiens, UniProt Q14671 828-1176, C935L;Q939C)
# Procedure, shortened: as §1
# PUM1 PUF domain R3-TME = PUM1 PUF domain R3-TME (Homo sapiens, UniProt Q14671 828-1176, C935T;R936M;Q939E)
# Procedure, shortened: as §1
# PUM1 PUF domain R7-KGS = PUM1 PUF domain R7-KGS (Homo sapiens, UniProt Q14671 828-1176, S1079K;N1080G;E1083S)
# Procedure, shortened: as §1
# PUM1 PUF domain R7-KRS = PUM1 PUF domain R7-KRS (Homo sapiens, UniProt Q14671 828-1176, S1079K;N1080R;E1083S)
# Procedure, shortened: as §1
# PUM1 PUF domain R8-HFS = PUM1 PUF domain R8-HFS (Homo sapiens, UniProt Q14671 828-1176, N1122H;Y1123F;Q1126S)
# Procedure, shortened: as §1
# PUM1 PUF domain R7-RRM = PUM1 PUF domain R7-RRM (Homo sapiens, UniProt Q14671 828-1176, S1079R;N1080R;E1083M)
# Procedure, shortened: as §1
# PUM1 PUF domain R4-GWY = PUM1 PUF domain R4-GWY (Homo sapiens, UniProt Q14671 828-1176, N971G;H972W;Q975Y)
# Procedure, shortened: as §1
# PUM1 PUF domain R1-KLL = PUM1 PUF domain R1-KLL (Homo sapiens, UniProt Q14671 828-1176, S863K;R864L;Q867L)
# Procedure, shortened: as §1
sequence,measurement,setting,value
GGCUAGAACUAGUGGAUCCCCCGGCGCCCGGCGGCUCGAGCCCGGGUAAGUGUAGAUAGUCUGCAUGCCGCCGGGCGCCAUGCCUGCAGGUCGACUCUAGAAAACAUG,binding signal,PUM1 PUF domain R4-DWE,4.93 log2 enrichment (interaction score)
GGCUAGAACUAGUGGAUCCCCCGGCGCCCGGCGGCUCGAGCCCGGGUAAGUGUCAAUAGUCUGCAUGCCGCCGGGCGCCAUGCCUGCAGGUCGACUCUAGAAAACAUG,binding signal,PUM1 PUF domain R5-KGR,4.53 log2 enrichment (interaction score)
GGCUAGAACUAGUGGAUCCCCCGGCGCCCGGCGGCUCGAGCCCGGGUAAGUGUAAUUAGUCUGCAUGCCGCCGGGCGCCAUGCCUGCAGGUCGACUCUAGAAAACAUG,binding signal,PUM1 PUF domain R3-RDS,2.88 log2 enrichment (interaction score)
same,binding signal,PUM1 PUF domain R3-LYA,4.81 log2 enrichment (interaction score)
GGCUAGAACUAGUGGAUCCCCCGGCGCCCGGCGGCUCGAGCCCGGGUAAGUGUAAAUAGUCUGCAUGCCGCCGGGCGCCAUGCCUGCAGGUCGACUCUAGAAAACAUG,binding signal,PUM1 PUF domain R8-QWS,4.13 log2 enrichment (interaction score)
same,binding signal,PUM1 PUF domain R4-WAG,2.25 log2 enrichment (interaction score)
same,binding signal,PUM1 PUF domain R8-HWL,3.96 log2 enrichment (interaction score)
same,binding signal,PUM1 PUF domain R3-CNY,3.55 log2 enrichment (interaction score)
same,binding signal,PUM1 PUF domain R6-SFQ,2.98 log2 enrichment (interaction score)
same,binding signal,PUM1 PUF domain R6-HFG,5.43 log2 enrichment (interaction score)
same,binding signal,PUM1 PUF domain R5-PRA,4.36 log2 enrichment (interaction score)
same,binding signal,PUM1 PUF domain R8-VHR,3.13 log2 enrichment (interaction score)
same,binding signal,PUM1 PUF domain R3-LYA,2.44 log2 enrichment (interaction score)
GGCUAGAACUAGUGGAUCCCCCGGCGCCCGGCGGCUCGAGCCCGGGUAAGUGUGAAUAGUCUGCAUGCCGCCGGGCGCCAUGCCUGCAGGUCGACUCUAGAAAACAUG,binding signal,PUM1 PUF domain R5-PRA,1.9 log2 enrichment (interaction score)
GGCUAGAACUAGUGGAUCCCCCGGCGCCCGGCGGCUCGAGCCCGGGUAAGUGUAAGUAGUCUGCAUGCCGCCGGGCGCCAUGCCUGCAGGUCGACUCUAGAAAACAUG,binding signal,PUM1 PUF domain R3-LRC,3.66 log2 enrichment (interaction score)
same,binding signal,PUM1 PUF domain R3-TME,4.56 log2 enrichment (interaction score)
same,binding signal,PUM1 PUF domain R3-LYA,4.73 log2 enrichment (interaction score)
GGCUAGAACUAGUGGAUCCCCCGGCGCCCGGCGGCUCGAGCCCGGGUAAGUGUUAAUAGUCUGCAUGCCGCCGGGCGCCAUGCCUGCAGGUCGACUCUAGAAAACAUG,binding signal,PUM1 PUF domain R5-PRA,2.94 log2 enrichment (interaction score)
GGCUAGAACUAGUGGAUCCCCCGGCGCCCGGCGGCUCGAGCCCGGGUAAGUUUAAAUAGUCUGCAUGCCGCCGGGCGCCAUGCCUGCAGGUCGACUCUAGAAAACAUG,binding signal,PUM1 PUF domain R7-KGS,3.39 log2 enrichment (interaction score)
same,binding signal,PUM1 PUF domain R7-KRS,2.06 log2 enrichment (interaction score)
GGCUAGAACUAGUGGAUCCCCCGGCGCCCGGCGGCUCGAGCCCGGGUAAGCGUAAAUAGUCUGCAUGCCGCCGGGCGCCAUGCCUGCAGGUCGACUCUAGAAAACAUG,binding signal,PUM1 PUF domain R8-HWL,4.14 log2 enrichment (interaction score)
same,binding signal,PUM1 PUF domain R8-VHR,3.33 log2 enrichment (interaction score)
same,binding signal,PUM1 PUF domain R8-HFS,2.47 log2 enrichment (interaction score)
GGCUAGAACUAGUGGAUCCCCCGGCGCCCGGCGGCUCGAGCCCGGGUAAGUCUAAAUAGUCUGCAUGCCGCCGGGCGCCAUGCCUGCAGGUCGACUCUAGAAAACAUG,binding signal,PUM1 PUF domain R7-RRM,4.89 log2 enrichment (interaction score)
same,binding signal,PUM1 PUF domain R7-KRS,4.34 log2 enrichment (interaction score)
GGCUAGAACUAGUGGAUCCCCCGGCGCCCGGCGGCUCGAGCCCGGGUAAGUGUAUAUAGUCUGCAUGCCGCCGGGCGCCAUGCCUGCAGGUCGACUCUAGAAAACAUG,binding signal,PUM1 PUF domain R4-WAG,4.74 log2 enrichment (interaction score)
same,binding signal,PUM1 PUF domain R4-GWY,5.08 log2 enrichment (interaction score)
GGCUAGAACUAGUGGAUCCCCCGGCGCCCGGCGGCUCGAGCCCGGGUAAGUGUACAUAGUCUGCAUGCCGCCGGGCGCCAUGCCUGCAGGUCGACUCUAGAAAACAUG,binding signal,PUM1 PUF domain R4-WAG,3.92 log2 enrichment (interaction score)
GGCUAGAACUAGUGGAUCCCCCGGCGCCCGGCGGCUCGAGCCCGGGUAAGUGUAAAUCGUCUGCAUGCCGCCGGGCGCCAUGCCUGCAGGUCGACUCUAGAAAACAUG,binding signal,PUM1 PUF domain R1-KLL,4.54 log2 enrichment (interaction score)
GGCUAGAACUAGUGGAUCCCCCGGCGCCCGGCGGCUCGAGCCCGGGUAAGUGUAAAUUGUCUGCAUGCCGCCGGGCGCCAUGCCUGCAGGUCGACUCUAGAAAACAUG,binding signal,PUM1 PUF domain R1-KLL,3.14 log2 enrichment (interaction score)

# — PMC8384837, “Expanding the binding specificity for RNA recognition by a PUF domain”
